From the supplement of paper PMC11018630
Structures can show the parent of a compound that is named as a salt. ± gives the standard deviation of the averaged measurements.

What follows are compounds tested on RDEB dermal fibroblasts EB119 (assay: day of extracellular matrix detachment from plate (days); higher = delayed detachment (less fibrotic matrix)). Conditions: compound concentration: 10 uM.

| Structure (SMILES) | day of extracellular matrix detachment from plate |
| --- | --- |
| CCCN(CCC)C(=O)C1=Cc2ccc(-c3ccc(C(=O)N4CCCC4)cc3)cc2N=C(N)C1 [Motolimod (VTX-2337)] | 26 ± 1.4 |
| CC(C)[C@H]1C(=O)N[C@@H](CCCNC(=N)N)C(=O)NCC(=O)N[C@@H](CC(=O)O)C(=O)N[C@H](Cc2ccccc2)C(=O)N1C [Cilengitide] | 4 |
| CCN(CC)CCCC(C)Nc1ccnc2cc(Cl)ccc12 (centres undefined) [Chloroquine Phosphate] | 35.3 ± 1.1 |
| OC(c1cc(C(F)(F)F)nc2c(C(F)(F)F)cccc12)C1CCCCN1 (centres undefined) [Mefloquine HCl] | 39 |
| O=C(O)CCCCCCCC(=O)O [Azelaic acid] | 26.3 ± 1.1 |
| C=CC[C@@H]1/C=C(\C)C[C@H](C)C[C@H](OC)[C@H]2O[C@@](O)(C(=O)C(=O)N3CCCC[C@H]3C(=O)O[C@H](/C(C)=C/[C@@H]3CC[C@@H](O)[C@H](OC)C3)[C@H](C)[C@@H](O)CC1=O)[C@H](C)C[C@@H]2OC [Tacrolimus (FK506)] | 20.7 ± 1.1 |
| CSc1ccc2c(c1)N(CCC1CCCCN1C)c1ccccc1S2 (centres undefined) [Thioridazine HCl] | 39 |
| CCCCCCCCc1ccc(CCC(N)(CO)CO)cc1 [Fingolimod (FTY720) HCl] | 26 ± 1.4 |
| C[N+](C)(CCOc1ccccc1)Cc1ccccc1.O=C([O-])c1cc2ccccc2cc1O [Bephenium Hydroxynaphthoate] | 26 ± 1.4 |
| CNC(=O)[C@H](Cc1ccccc1)NC(=O)[C@H](CC(C)C)[C@H](CSc1cccs1)C(=O)NO [Batimastat (BB-94)] | 18 |
| O=C1C(O)=C([C@H]2CC[C@H](c3ccc(Cl)cc3)CC2)C(=O)c2ccccc21 [Atovaquone] | 26 ± 1.4 |
| CCOC(=O)[C@H]1O[C@@H]1C(=O)N[C@@H](CC(C)C)C(=O)NCCC(C)C [Aloxistatin] | 25 |
| Cc1cc(/C=C/C#N)cc(C)c1Nc1ccnc(Nc2ccc(C#N)cc2)n1 [Rilpivirine] | 39 |
| Nc1nc(NC2CC2)c2ncn([C@H]3C=C[C@@H](CO)C3)c2n1 [Abacavir sulfate] | 27 |
| CCN(CCO)CCCC(C)Nc1ccnc2cc(Cl)ccc12 (centres undefined) [Hydroxychloroquine Sulfate] | 32 |
| CN1CCC(COc2cnc(-c3cccc(Cn4nc(-c5cccc(C#N)c5)ccc4=O)c3)nc2)CC1 | 15.5 ± 3.5 |
| CC(C)(CO)[C@@H](O)C(=O)NCCCO [D panthenol] | 26 ± 1.4 |
| O=C(O[C@H]1CN2CCC1CC2)N1CCc2ccccc2[C@@H]1c1ccccc1 [Solifenacin succinate] | 33.3 ± 1.1 |
| COCCCOc1ccnc(C[S+]([O-])c2nc3ccccc3[nH]2)c1C (centres undefined) [Rebeprazole sodium] | 25 |
